According to PubChem BioAssay AID2676 (National Center for Advancing Translational Sciences (NCATS), 2010):
Screen size: about 370,000 compounds; about 1,100 (0.3%) were called active. Another 1% or so got no clear call; they are omitted. Calls follow the shape of the dose curve; as a rule, active = well fitted activation curve with a large enough effect; inconclusive = small, poorly fitted or top-dose-only effect; inactive = flat fitted curve, though single readings scatter. Only a selection was taken, and actives are over-represented in it overall.

Molecular target: Relaxin receptor 1 (Homo sapiens) (UniProt Q9HBX9)
Sequence (Q9HBX9 whole entry, looked up): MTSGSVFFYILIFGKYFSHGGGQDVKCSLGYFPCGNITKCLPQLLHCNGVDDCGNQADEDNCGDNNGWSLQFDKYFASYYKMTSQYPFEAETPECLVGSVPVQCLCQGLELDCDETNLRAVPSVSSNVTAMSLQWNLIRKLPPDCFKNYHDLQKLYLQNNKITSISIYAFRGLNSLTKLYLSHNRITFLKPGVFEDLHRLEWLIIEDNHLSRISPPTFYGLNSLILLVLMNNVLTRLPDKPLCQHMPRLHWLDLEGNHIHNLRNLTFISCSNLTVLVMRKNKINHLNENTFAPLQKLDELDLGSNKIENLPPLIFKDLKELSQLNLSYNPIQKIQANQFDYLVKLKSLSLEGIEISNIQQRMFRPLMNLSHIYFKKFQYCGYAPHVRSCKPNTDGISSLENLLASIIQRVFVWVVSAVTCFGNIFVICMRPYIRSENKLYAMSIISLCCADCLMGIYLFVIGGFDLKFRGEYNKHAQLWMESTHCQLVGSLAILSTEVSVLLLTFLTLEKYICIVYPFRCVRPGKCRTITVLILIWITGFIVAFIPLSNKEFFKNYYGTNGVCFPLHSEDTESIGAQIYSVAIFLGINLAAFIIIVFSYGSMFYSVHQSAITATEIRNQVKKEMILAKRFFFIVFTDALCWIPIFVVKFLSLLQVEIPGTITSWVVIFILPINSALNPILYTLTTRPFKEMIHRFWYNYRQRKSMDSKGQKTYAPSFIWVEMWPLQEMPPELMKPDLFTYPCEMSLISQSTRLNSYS
Test: qHTS Assay for Agonists of the Relaxin Receptor RXFP1; also: nearly all actives have a fitted effect of over 60% in size
Conditions: HEK293T-RXFP1 cAMP TR-FRET, 30 min; series mostly up to 57.5 µM
Procedure, shortened: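 HEK293 cells stably expressing RXFP1, treated 30 min at 37C with compounds plus PDE4 inhibitor Ro 20174; cAMP measured by HTRF TR-FRET. Normalized to buffer and 29 nM porcine relaxin; EC50 by Hill fit.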

Potency, inactive:
COc1ccccc1-c1nnc(C2CCN(C(=O)c3ccc(Cl)cc3)CC2)o1, COc1ccc(NC(=O)NC(C)c2c(-n3cccc3)sc(C)c2C)cc1OC (stereo not given), Cn1c(=O)c2c(SCC(=O)N3CCOCC3)nc(C3CC3)nc2n(C)c1=O, COc1ccc(CNC(=O)c2cc3c(=O)[nH]c4ccccc4c3s2)cc1, COc1ccc(-c2noc(-c3ccc(N4CCN(c5ccccc5)CC4)c([N+](=O)[O-])c3)n2)cc1OC, Cc1cc(C)cc(OCC(=O)Nc2nc(-c3ccc(F)cc3)ns2)c1, COc1ccc(-c2cn3c(n2)sc2cc(C(=O)Nc4ccccc4F)ccc23)cc1, CCCC(=O)Nc1cc2nn(-c3ccccc3)nc2cc1C, CCOC(=O)c1c(C)[nH]c(CCC(=O)NCCCN2CCN(c3cccc(Cl)c3)CC2)c1C, Cc1ccc(CCNC(=O)c2ccc3c(c2)nc2n3CCC(C)C2)cc1 (stereo not given), CCN1CCN(Cc2c(O)ccc3oc(C)c(C(=O)Nc4ccc(C)cc4C)c23)CC1, Cc1c(Cl)cccc1NC(=O)Cn1cc(C(=O)c2cccs2)c2ccccc21, NS(=O)(=O)c1ccc(CCNC(=O)CCCCCn2c(=O)[nH]c3ccccc3c2=O)cc1, CC(=O)N1CCCc2cc(S(=O)(=O)Nc3ccc(Cl)cc3F)ccc21, Cc1ccc(CNC(=O)CCc2c(C)nc3nc(CNC(=O)OC(C)(C)C)nn3c2C)cc1, O=C(COc1ccc2c3c(c(=O)oc2c1)CCC3)NC1CCCCC1, COc1ccc2c(c1)c(=O)c(C(=O)c1ccccc1)cn2CC(=O)Nc1ccc2c(c1)OCCO2, COc1cccc(-n2cc(C(=O)NCc3cccc(Cl)c3)c3ccccc3c2=O)c1, COc1ccc(CNC(=O)CSc2n[nH]c(-c3ccc(F)cc3)n2)cc1, COc1ccc(CCNC(=O)CCCCn2c(=O)c3ccccc3n(Cc3ccccc3C)c2=O)cc1OC, CCOC(=O)c1ccc(NC(=O)CSc2nc3c([nH]c4ccccc43)c(=O)n2C)cc1, Cc1cccc(Cn2c(SCc3ccc(C(=O)N4CCC(C)CC4)cc3)nc3ccncc32)c1, O=C(CSc1nccn1C1CCCC1)Nc1cc(C(F)(F)F)ccc1Cl, COc1ccccc1OCC(=O)Nc1nnc2n1CCS2, COC(=O)c1ccc(CSc2ccc3nnc(-c4ccccc4)n3n2)o1
